29 molecules from PubChem BioAssay (EPA / NIEHS) can be followed below.

Records with an inconclusive call do not appear. Active and inactive are the calls of the source. The calls were made as follows: active = hit-call score of the fitted dose curve at least 0.9, where 1 is the maximum; inconclusive = response in the unintended direction; inactive = score below 0.9.

Assay [1] has as its target Cellular tumor antigen p53 (Homo sapiens) (UniProt P04637). The assay is described as follows: TOX21_p53_BLA_p2_ratio: Tox21 HCT-116 p53 Agonism Beta-lactamase Assay, Ratio, Phase 2 (AID 2283592). Put shortly: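 Gain-of-signal p53 agonism was scored from the beta-lactamase FRET ratio (460/530 nm, 405 nm excitation) in HCT116 cells treated 16 h at 37C, 5% CO2, with DMSO serving as negative control and baseline.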

Assay [2] has the same target. Description: TOX21_p53_BLA_p5_ratio: Tox21 HCT-116 p53 Agonism Beta-lactamase Assay, Ratio, Phase 5 (AID 2283599). In outline: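 Beta-lactamase reporter ratio (blue 460 nm over green 530 nm, 405 nm excitation) after 2 h CCF4-AM loading, in HCT-116 cells exposed 16 h at 37 C to compounds pinned at 217-fold dilution. Increases relative to DMSO baseline scored.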
For assay [3] the target is unchanged. Description: TOX21_p53_BLA_p4_ratio: Tox21 HCT-116 p53 Agonism Beta-lactamase Assay, Ratio, Phase 4 (AID 2283601). In outline: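 Signal is the blue/green (460nm/530nm) ratio of cleaved versus uncleaved CCF4-AM substrate, read after 2 h substrate loading. Cells were HCT116 carrying the p53-responsive beta-lactamase reporter, dosed 16 h at 37C, 5% CO2; CellTiter-Glo measured in parallel.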

Assay [4] in a line: TOX21_p53_BLA_p5_viability: Viability Assessment in the Tox21 HCT-116 p53 Agonism Beta-lactamase Assay, Phase 5 (AID 2283600). Put shortly: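 After the 460/530 nm beta-lactamase measurement, the wells received an ATP-detection luciferase reagent; signal was read 30 min later at RT. Compound treatment lasted 16 h on cells pre-incubated 5 h post-seeding.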
The nature of assay [5]: TOX21_TRB_BLA_Antagonist_Followup_viability: Viability Assessment in the Tox21 Thyroid Hormone Receptor beta Antagonism Beta-lactamase (BLA) Follow-Up Assay (AID 2283961). In outline:
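ATP-based CellTiter-Glo luminescence (30 min, room temperature) run in the same wells as the TRβ-bla readout. Cells: GeneBLAzer HEK293T expressing GAL4-TRβ LBD, exposed 18 h at 37C to compounds at 11 concentrations in triplicate, stripped-serum medium.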

Assay [6] in a line: TOX21_p53_BLA_p3_viability: Viability Assessment in the Tox21 HCT-116 p53 Agonism Beta-lactamase Assay, Phase 3 (AID 2283593).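 Also: cells exposed to compound for 16 h before reading.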 In outline: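 Cellular ATP was quantified by CellTiter-Glo luminescence, read after 30 min at room temperature. Beforehand, HCT116 cells (4000/well) received compound 5 h post-seeding, 217-fold diluted from DMSO, then incubated 16 h at 37C.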
For assay [7], the target named is Cellular tumor antigen p53 (Homo sapiens) (UniProt P04637). Description: TOX21_p53_BLA_p3_ratio: Tox21 HCT-116 p53 Agonism Beta-lactamase Assay, Ratio, Phase 3 (AID 2283596). In outline: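 HCT116 p53-bla cells (4000/well) given compound in DMSO (217-fold dilution) after 5 h, incubated 16 h at 37C. CCF4-AM substrate 2 h at room temperature; 460/530 nm emission ratio, gain fitted against DMSO.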
Chain of Cellular tumor antigen p53 (Homo sapiens) (P04637 whole entry, looked up): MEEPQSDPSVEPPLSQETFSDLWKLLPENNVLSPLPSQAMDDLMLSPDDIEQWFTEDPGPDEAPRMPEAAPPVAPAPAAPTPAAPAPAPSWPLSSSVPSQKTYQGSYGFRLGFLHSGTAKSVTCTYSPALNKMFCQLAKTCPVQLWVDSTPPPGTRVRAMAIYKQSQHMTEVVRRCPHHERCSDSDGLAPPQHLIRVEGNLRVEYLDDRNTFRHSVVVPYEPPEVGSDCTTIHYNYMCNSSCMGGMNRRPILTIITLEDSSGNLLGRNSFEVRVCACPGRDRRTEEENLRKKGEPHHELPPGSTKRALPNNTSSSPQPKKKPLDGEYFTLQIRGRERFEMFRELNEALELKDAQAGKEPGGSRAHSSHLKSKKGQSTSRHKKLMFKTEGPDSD

Assay [8] in a line: TOX21_p53_BLA_p4_viability: Viability Assessment in the Tox21 HCT-116 p53 Agonism Beta-lactamase Assay, Phase 4 (AID 2283597).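 Also: hits lower the luminescence signal meaning cytotoxicity.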 Put shortly: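 Following a 16 h exposure at 37C, the treated HCT116 wells were first read for the FRET ratio. They were then lysed with CellTiter-Glo, and ATP luminescence was recorded after 30 min at room temperature.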

For `CCCCCCCCCCCCCCC1CO1` (stereo not given), the result in assay [1], in assay [2] and in assay [3] was inactive.

`C=CCCCCCCCC`: the outcome in assay [1], in assay [4] and in assay [3] was inactive.

For the molecule `c1ccc2c(c1)Sc1ccccc1N2CCN1CCCC1`, the result in assay [1], in assay [2] and in assay [3] was inactive.

On to `CCC(CO)(CO)[N+](=O)[O-]`, for which the result in assay [1] and in assay [4] was inactive.

In the case of `C#C[C@]1(O)CC[C@H]2[C@@H]3CCC4=CC(=O)CC[C@@H]4[C@H]3C(=C)C[C@@]21CC`, the result in assay [1], in assay [2], in assay [3] and in assay [5] was inactive.

On to `Cc1ccc2cccnc2c1`, for which the result in assay [1], in assay [2], in assay [4] and in assay [3] was inactive.

In the case of `CCCCCCCCCCCCCCCCN(C)C`, the result in assay [1], in assay [4] and in assay [3] was inactive.

With `[O-][n+]1ccccc1SSc1cccc[n+]1[O-]`, the outcome in assay [1], in assay [2], in assay [4] and in assay [3] was inactive.

For `c1ccc(SCCSc2ccccc2)cc1`, the outcome in assay [1], in assay [2] and in assay [3] was inactive.

`Cc1nc2ccc(Cl)cc2[nH]1`: the result in assay [1], in assay [2] and in assay [3] was inactive.

Regarding `C=C(C)C(=O)OC1CC(C)CC(C)(C)C1` (stereo not given), the outcome in assay [1], in assay [2] and in assay [3] was inactive.

Regarding `FC(F)(F)C(Cl)(Cl)Cl`, the outcome in assay [1], in assay [4] and in assay [3] was inactive.

As for `CCCCCCCCCCCCCCCCCC(=O)OCCO`, the outcome in assay [1], in assay [2], in assay [4] and in assay [3] was inactive.

Take `COC(=O)NCCC[Si](OC)(OC)OC`: the outcome in assay [1] and in assay [4] was inactive.

For `COC(=O)C(C)(C)C`, the outcome in assay [1], in assay [2] and in assay [3] was inactive.

Turning to `CC1COc2c(N3CCN(C)CC3)c(F)cc3c(=O)c(C(=O)O)cn1c23` (stereo not given), the outcome in assay [1], in assay [2] and in assay [3] was inactive.

For the molecule `CO[C@@]1(NC(=O)C(C(=O)O)c2ccc(O)cc2)C(=O)N2C(C(=O)O)=C(CSc3nnnn3C)CO[C@@H]21` (stereo not given in full), the outcome in assay [1], in assay [2], in assay [4] and in assay [3] was inactive.

Consider `CC(=O)Nc1ncc([N+](=O)[O-])s1`, for which the outcome in assay [1], in assay [2], in assay [4] and in assay [3] was inactive.

Turning to `CCCC(=O)C(=O)O`, the outcome in assay [1], in assay [2] and in assay [3] was inactive.

For `CN1CCN(C(c2ccccc2)c2ccccc2)CC1`, the result in assay [1], in assay [2] and in assay [3] was inactive.

`CCCC(C)C`: the result in assay [1], in assay [2] and in assay [3] was inactive.

As for `Cc1ccco1`, the result in assay [1], in assay [2] and in assay [3] was inactive.

Take `C=CC(C)(O)CC/C=C(/C)CCC=C(C)C` (stereo not given): the outcome in assay [1] and in assay [4] was inactive.

Turning to `O=[N+]([O-])c1c(Cl)cc(Cl)cc1Cl`, the outcome in assay [1] and in assay [4] was inactive.

Regarding `CCCC(C)CO` (stereo not given), the outcome in assay [1] and in assay [3] was inactive.

On to `N[C@@H](CS)C(=O)O`, for which the outcome in assay [1], in assay [4] and in assay [3] was inactive.

In the case of `CCCOC(C)=O`, the result in assay [6], in assay [7], in assay [8], in assay [2] and in assay [4] was inactive.

As for `CNS(=O)(=O)Cc1ccc2[nH]cc(CCN(C)C)c2c1`, the call in assay [6], in assay [7], in assay [8], in assay [2] and in assay [4] was inactive.

For the molecule `O[C@@H]1CO[C@H]2[C@@H]1OC[C@@H]2O`, the concentration at half-maximal activity (AC50) (as a rule, the concentration at which the activity in the assay is half-maximal) in assay [6] was 43.1 µM (active). In addition, the outcome in assay [7], in assay [8], in assay [2], in assay [4] and in assay [3] was inactive.
